VACV mCherry inh – qHTS for Stage-Specific Inhibitors of Vaccinia Orthopoxvirus: mCherry Reporter Primary qHTS; Potency, µM (doses to about 36.5 µM), inactives show at the top dose activity change, negative = inhibition, hits mostly inhibitors; 310,000 compounds, 0.63% hits; AID 720579, 2013; Vaccinia virus mCherry reporter infection, fluorescence; calls by dose curve; tested in A549 cells; further: potency means the concentration at half of the fitted maximal effect; nearly all actives have a fitted effect of over 35% in size
Sm TGR inh – qHTS Assay for the Inhibitors of Schistosoma Mansoni Peroxiredoxins; purified TGR, DTNB reduction, TNB absorbance 405 nm; Potency, µM (doses to about 114 µM), for inactives: at the top dose activity change, negative = inhibition, hits mostly inhibitors; 360,000 compounds, 3% hits; AID 485364, 2010; further: potency means the concentration at half of the fitted maximal effect; nearly all actives have a fitted effect of over 60% in size
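Kinetic colorimetric format: TGR-catalysed, NADPH-driven DTNB reduction monitored via TNB absorbance. Enzyme dispensed at 20 nM; compound exposure 15 min at room temperature before reaction start.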
HCMV antiviral – qHTS Assay for inhibitors of the human cytomegalovirus (HCMV); HFF cells, HCMV-luciferase reporter, 72 h; active compounds read low; activity change, negative = inhibition, % at 57.5 µM; 410,000 compounds, 4.5% hits; AID 1259415, 2018; in the data active means activity change below about -60%; inconclusive means no clear call, values can overlap the other calls; inactive means above about -39%
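Two compound doses tested in HFFs infected with HCMV-luciferase, MOI 1 PFU/cell, 72 h at 37C. Lysate luminescence read with OneGlo; data normalized against buffer-only and 10uM Salinomycin inhibitor controls.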
FMDV inh – High Throughput Screening for Foot and Mouth Disease Virus Antivirals. FMDV antiviral cell-based qHTS. Potency, µM (top dose mostly 57.9 µM), for inactives: top-dose activity change, negative = inhibition, hits mostly inhibitors. 410,000 compounds, 1.2% hits; calls by dose curve; tested in HEK293T cells; further: read-out not given here; potency means the concentration at half of the fitted maximal effect; nearly all actives have a fitted effect of over 45% in size
HCV inh – qHTS Assay for Inhibitors of Hepatitis C Virus (HCV); 340,000 compounds, 3.4% hits; AID 651820, 2012; Potency, µM (titrated, usually from 41.8 µM), inactives show top-dose activity change, negative = inhibition, usual class: inhibitors; Huh7.5.1 HCVcc-Cre infection, luciferase reporter, 44 h; further: potency means the concentration at half of the fitted maximal effect
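A cell-based infection assay in which seeded cells (1,000 per well) receive test compound after 4 h, are inoculated with HCVcc-Cre at approximately 0.5 moi, and are incubated 44 h before luminescence detection.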
Vaccinia Venus – qHTS for Stage-Specific Inhibitors of Vaccinia Orthopoxvirus: Venus Reporter Primary qHTS. Vaccinia virus Venus reporter expression, fluorescence. Potency, µM (highest dose often 36.5 µM), for inactives: top-dose activity change, negative = inhibition, actives largely listed as inhibitors. 330,000 compounds, 0.46% hits; calls by dose curve; tested in A549 cells; further: potency means the concentration at half of the fitted maximal effect; nearly all actives have a fitted effect of over 30% in size
* = called active by the depositor; i = inactive; u = inconclusive; x = no result shown; [ ] = remark or other dose. Most compounds without a hit are left out; they make up all but 9.3% or so of the library. Unless noted, the call rests on the fitted dose curve; in most records, active means well fitted curve in the direction sought with a large enough effect; inconclusive means small, poorly fitted or top-dose-only effect, or another doubt; inactive means no such curve, though single readings can be large; an effect the other way counts as inactive or inconclusive. On the % scale 0 is the no-effect control and ±100 the full control effect.

SMILES | VACV mCherry inh | Sm TGR inh | HCMV antiviral | FMDV inh | HCV inh | Vaccinia Venus
CN(C)CCCN(C(=O)c1ccc(S(=O)(=O)N2CCc3ccccc3C2)cc1)c1nc2ccc(F)cc2s1 | 13µM* | -1% | 14 | -23% | u | 16µM*
CC1CN(C(=O)CSc2nnc(-c3cccs3)n2N)CC(C)O1 (stereo unspecified) | x | 1% | 0 | -2% | 15% | x
CN(C)S(=O)(=O)Oc1ccc(C(=O)Nc2cccc(Cl)c2)cc1 | -8% | x | -20 | 2% | -4% | -9%
CCCc1cc(C(=O)Nc2ccc(C(=O)c3ccc(F)cc3)cc2)n(C)n1 | x | -7% | x | u | 10µM* | x
COc1ccc(C(=O)Nc2ccc(C(=O)O)cc2NC(=O)c2ccc(OC)cc2)cc1 | x | 16% | 12 | -19% | 19% | x
COc1ccc(NC(=S)N2CCNC(=O)C2CC(=O)Nc2cccc(Cl)c2C)cc1 (stereo unspecified) | -9% | -8% | -12 | 0% | 8% | -20%
Cc1cc(S(=O)(=O)N2CCOCC2)ccc1OCC(=O)NCCN1CCOCC1 | -9% | 6% | -20 | 3% | 13% | -1%
CC1=C(C(=O)OCc2ccc3c(c2)OCO3)C(c2ccc(F)cc2)NC(=O)N1 (stereo unspecified) | u | -30% | x | u | u | u
O=C(N/N=C/c1cccs1)c1cccc(NC(=O)c2ccccc2Cl)c1 | i | -7% | -27 | 33% | -10% | -12%
Cc1ccc2nc3sc(C(=O)NCCCN(C)c4ccccc4)cc3cc2c1 | -9% | -22% | 66 | 37% | x | -4%
CC(C(=O)N(C)C)N1c2cccc3cccc(c23)S1(=O)=O (stereo unspecified) | x | -8% | 3 | -14% | 8% | x
Cc1ccc(Cl)cc1N1CCN(C(=O)C2CCN(S(=O)(=O)c3cccc4nonc34)CC2)CC1 | -26% | 0% | -23 | u | x | -16%
COCc1cccc(-c2csc(C(O)c3ccccc3)n2)c1 (stereo unspecified) | u | x | -21 | 6% | x | -17%
COc1ccccc1N(CC(=O)NC1CCCC1)C(=O)CCCC(=O)Nc1ccccn1 | -2% | 5% | -2 | 16% | -1% | -25%
O=C(Nc1cccc(S(=O)(=O)N2CCCCCC2)c1)c1ccc2c(c1)OCO2 | -24% | 5% | -62* | -2% | u | u
Cc1cccc(C)c1NC(=O)Cn1c(=O)c2cccn2c2ccccc21 | x | -20% | 0 | -28% | -19% | x
O=C(CCc1nnc(C2CCCCC2)o1)N1CCN(C2CCCCC2)CC1 | -8% | 56µM* | -23 | 5% | 7% | 1%
COc1ccc(N(C(=O)c2ccco2)C(C(=O)NC2CCCC2)c2ccc(N3CCOCC3)cc2)c(OC)c1 (stereo unspecified) | -11% | 3% | 2 | -3% | 4% | 0%
Cc1ccc2nc(-c3ccccn3)c(Nc3ccccc3C)n2c1 | 6.3µM* | 0% | -100* | u | 5µM* | u
CCN1CCN(CCNC(=O)CCCn2nc(C)c3c(C)n(-c4ccc(C)cc4)nc3c2=O)CC1 | u | 2% | -67* | -2% | -13% | u
CCCC(O)(c1ccc(CC)cc1)C(CN1CCOCC1)c1ccccc1 (stereo unspecified) | -17% | -11% | -69* | u | -49% | -6%
CCN(C(=O)COc1cc(=O)n(C)c2ccccc12)c1cccc(Cl)c1 | x | -4% | -90* | -29% | -20% | x
CCOC(=O)c1c2c(n(Cc3ccccc3)c1C)C(=O)C(=O)c1ccccc1-2 | u | x | 0 | 20µM* | u | 4.5µM*
COc1cccc(-c2cc(C(=O)Nc3c(C)n(C)n(-c4ccccc4)c3=O)no2)c1 | i | -15% | -108* | -18% | u | -11%
CCOc1ccc(NC(=O)c2ccc(F)c(S(=O)(=O)NCc3ccc4c(c3)OCO4)c2)cc1 | u | 4% | -81* | u | x | u
SMILES | VACV mCherry inh | Sm TGR inh | HCMV antiviral | FMDV inh | HCV inh | Vaccinia Venus
Cc1nc2sc(C(N)=O)c(N)c2c(-c2ccc(Br)cc2)c1C(=O)Nc1ccc(Cl)cc1 | -13% | 1% | -78* | u | x | -15%
CC(C)Nc1ncnc2c1ncn2[C@H]1CN(Cc2ccc(-c3ccccc3)cc2)C[C@@H](CO)O1 | 16% | x | -66* | u | x | -23%
Clc1ccccc1NC1=NCCCS1 | -22% | 3% | u | 9% | 12% | -3%
CCOc1ccc(-c2ccc(NS(=O)(=O)c3cc(C)c(C)cc3C)cc2)nn1 | -2% | 6% | -77* | 39% | x | -17%
CCCC[P+](CCCC)(CCCC)Cc1ccc(NC(=O)[C@@H](Cc2ccc3ccccc3c2)NC(=NC2CCCCC2)NC2CCCCC2)cc1 | x | x | x | -12% | x | x
Cc1ccc(C2N(c3ccccc3)C(=O)N3CCCN23)cc1 (stereo unspecified) | x | -3% | u | -6% | 17% | x
C=C(C)CN(CC)C(=O)CC1C(=O)NCCN1CC(C)(C)C (stereo unspecified) | x | 40µM* | -24 | -9% | 15% | x
Cc1nc(SCC(=O)Nc2nc3ccccc3s2)c(C#N)c(C)c1C | x | -22% | -94* | 0.1µM* | u | x
NC(=S)NN=C1CCCCCCCCCC1 | u | x | -39 | u | 11µM* | u
COc1ccc(N(C(=O)c2ccccc2C)S(=O)(=O)c2cccs2)cc1 | u | 2% | -77* | 19% | u | u
O=C(c1ccccc1)c1cnc(Nc2ccc(Cl)c(Cl)c2)s1 | x | 10% | -22 | 0% | 14% | x
Cc1cc(NC(=O)COc2cccc([N+](=O)[O-])c2)no1 | x | 45µM* | -26 | -16% | -4% | x
NC(=O)N/N=C/c1cn(-c2ccccc2)nc1-c1cccs1 | -11% | -4% | 9 | 33% | u | -13%
Nc1cc(-c2ccc(Br)cc2)nn1S(=O)(=O)c1cccc2nsnc12 | u | -1% | -13 | -15% | 11µM* | u
CC(=O)CSc1ncnc2sc3c(c12)CCC(C)C3 (stereo unspecified) | x | -2% | 11 | 31% | u | x
CC1=C(C(=O)OCCBr)C(c2cccc3ccccc23)NC(=O)N1 (stereo unspecified) | -5% | 40µM* | -23 | -13% | 0% | -9%
